# Test results as given in article PMC7862700, “An all-to-all approach to the identification of sequence-specific readers for epigenetic DNA modifications on cytosine”.
# Legend:
# Experiment in all cases: DAPPL (digital affinity profiling via proximity ligation, sequencing); 10 mM Tris-HCl pH 7.5, 50 mM NaCl, 1 mM DTT, 4% glycerol, room temperature, 30 min; GST-TFs on glutathione beads, 16-mer random dsDNA library, 0.1% formaldehyde crosslink after washing; high values mean tight binding
# FLI1 = biological target: T1, FLI1 (Homo sapiens, UniProt Q01543 1-452); details: protein: recombinant; tags: N-terminal GST; dsDNA, one strand shown
# T1 sequence: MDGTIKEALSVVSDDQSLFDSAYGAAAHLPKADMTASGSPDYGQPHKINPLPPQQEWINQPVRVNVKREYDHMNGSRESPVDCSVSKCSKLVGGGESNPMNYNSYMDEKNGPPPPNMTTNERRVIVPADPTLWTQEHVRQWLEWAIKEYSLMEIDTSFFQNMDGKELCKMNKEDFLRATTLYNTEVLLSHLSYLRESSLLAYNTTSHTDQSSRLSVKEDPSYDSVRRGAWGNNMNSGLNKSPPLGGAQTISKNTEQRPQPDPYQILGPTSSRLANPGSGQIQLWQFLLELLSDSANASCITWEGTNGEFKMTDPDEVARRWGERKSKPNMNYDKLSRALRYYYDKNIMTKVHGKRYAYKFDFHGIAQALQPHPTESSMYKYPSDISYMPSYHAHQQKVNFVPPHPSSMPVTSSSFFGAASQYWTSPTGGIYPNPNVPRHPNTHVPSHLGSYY
# Summary of the method: (§1)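 Pools were built from human transcription factors expressed in yeast as GST fusions, captured on glutathione beads and DNA-barcoded, along with a tag-only sample. Incubation with 200 nmole of a 16-mer random double-stranded DNA library lasted 30 min at room temperature in Tris/NaCl/DTT/glycerol buffer, and was followed by washing, 0.1% formaldehyde crosslinking, proximity ligation, PCR amplification and Illumina NextSeq500 sequencing. Binding signal is the quotient of each hexamer's read frequency for a factor and its frequency for the tag-only sample.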
# ELK1 = biological target: T2, ELK1 (Homo sapiens, UniProt P19419 1-428); details: protein: recombinant; tags: N-terminal GST; dsDNA, one strand shown
# T2 sequence: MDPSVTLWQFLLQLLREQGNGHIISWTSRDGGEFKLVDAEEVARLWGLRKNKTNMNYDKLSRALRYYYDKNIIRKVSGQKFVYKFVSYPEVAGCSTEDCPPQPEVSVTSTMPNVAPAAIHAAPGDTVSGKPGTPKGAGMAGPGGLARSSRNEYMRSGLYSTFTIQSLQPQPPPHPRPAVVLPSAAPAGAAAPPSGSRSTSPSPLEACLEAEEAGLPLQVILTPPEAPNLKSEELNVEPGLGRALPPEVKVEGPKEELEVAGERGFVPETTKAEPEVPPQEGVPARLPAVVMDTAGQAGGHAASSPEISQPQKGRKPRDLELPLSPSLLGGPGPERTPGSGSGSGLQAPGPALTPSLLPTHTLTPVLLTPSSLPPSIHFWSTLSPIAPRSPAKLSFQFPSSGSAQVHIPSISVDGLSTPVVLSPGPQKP
# Summary of the method: as §1
# GABPA = biological target: T3, GABPA (Homo sapiens, UniProt Q06546 1-454); details: protein: recombinant; tags: N-terminal GST; dsDNA, one strand shown
# T3 sequence: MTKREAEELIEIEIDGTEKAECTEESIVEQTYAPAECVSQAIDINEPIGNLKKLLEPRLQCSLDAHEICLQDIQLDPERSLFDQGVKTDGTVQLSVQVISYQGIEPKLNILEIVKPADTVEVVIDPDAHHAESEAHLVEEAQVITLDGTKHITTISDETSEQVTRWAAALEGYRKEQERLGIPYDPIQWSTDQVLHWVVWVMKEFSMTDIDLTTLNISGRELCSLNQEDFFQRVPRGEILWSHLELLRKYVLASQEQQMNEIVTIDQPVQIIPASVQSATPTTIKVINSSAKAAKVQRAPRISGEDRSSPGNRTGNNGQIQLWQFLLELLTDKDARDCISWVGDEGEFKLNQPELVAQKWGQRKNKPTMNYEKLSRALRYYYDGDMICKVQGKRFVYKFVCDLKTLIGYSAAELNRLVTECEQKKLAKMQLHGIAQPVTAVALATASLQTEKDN
# Summary of the method: as §1
# ERG = biological target: T4, ERG (Homo sapiens, UniProt P11308 1-479); details: protein: recombinant; tags: N-terminal GST; dsDNA, one strand shown
# T4 sequence: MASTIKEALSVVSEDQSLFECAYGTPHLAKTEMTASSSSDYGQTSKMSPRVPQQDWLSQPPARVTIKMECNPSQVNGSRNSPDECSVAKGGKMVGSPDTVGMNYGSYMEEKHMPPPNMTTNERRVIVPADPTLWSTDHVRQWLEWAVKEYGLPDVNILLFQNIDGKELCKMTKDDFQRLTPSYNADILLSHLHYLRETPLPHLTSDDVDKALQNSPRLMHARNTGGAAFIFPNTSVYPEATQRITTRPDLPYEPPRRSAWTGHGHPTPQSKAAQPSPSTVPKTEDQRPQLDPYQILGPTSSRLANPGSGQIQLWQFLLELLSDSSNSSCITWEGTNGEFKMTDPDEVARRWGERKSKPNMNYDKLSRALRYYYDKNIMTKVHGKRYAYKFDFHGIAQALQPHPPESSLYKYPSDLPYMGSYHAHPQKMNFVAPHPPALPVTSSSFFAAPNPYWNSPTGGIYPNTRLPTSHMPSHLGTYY
# Summary of the method: as §1
# ELF1 = ELF1 (Homo sapiens, UniProt P32519 1-619); details: protein: recombinant; tags: N-terminal GST; dsDNA, one strand shown
# Chain of ELF1 (P32519 whole entry): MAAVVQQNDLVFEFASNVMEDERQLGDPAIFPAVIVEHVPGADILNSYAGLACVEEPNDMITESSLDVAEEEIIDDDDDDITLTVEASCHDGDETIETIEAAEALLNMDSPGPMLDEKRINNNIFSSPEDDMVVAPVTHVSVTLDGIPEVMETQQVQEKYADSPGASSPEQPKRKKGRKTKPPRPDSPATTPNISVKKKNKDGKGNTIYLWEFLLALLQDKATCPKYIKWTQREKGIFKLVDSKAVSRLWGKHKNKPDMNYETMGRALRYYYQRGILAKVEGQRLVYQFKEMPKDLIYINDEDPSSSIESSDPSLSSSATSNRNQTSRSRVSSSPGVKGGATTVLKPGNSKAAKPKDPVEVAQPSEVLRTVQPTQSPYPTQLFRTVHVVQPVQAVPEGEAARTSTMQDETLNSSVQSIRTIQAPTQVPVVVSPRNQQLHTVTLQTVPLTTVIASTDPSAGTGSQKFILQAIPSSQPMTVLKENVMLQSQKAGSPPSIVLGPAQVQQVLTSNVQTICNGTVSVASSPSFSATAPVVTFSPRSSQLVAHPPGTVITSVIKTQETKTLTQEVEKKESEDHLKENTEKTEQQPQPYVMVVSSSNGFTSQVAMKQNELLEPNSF
# Summary of the method: as §1
# EHF = biological target: T5, EHF (Homo sapiens, UniProt Q9NZC4 1-300); details: protein: recombinant; tags: N-terminal GST; dsDNA, one strand shown
# T5 sequence: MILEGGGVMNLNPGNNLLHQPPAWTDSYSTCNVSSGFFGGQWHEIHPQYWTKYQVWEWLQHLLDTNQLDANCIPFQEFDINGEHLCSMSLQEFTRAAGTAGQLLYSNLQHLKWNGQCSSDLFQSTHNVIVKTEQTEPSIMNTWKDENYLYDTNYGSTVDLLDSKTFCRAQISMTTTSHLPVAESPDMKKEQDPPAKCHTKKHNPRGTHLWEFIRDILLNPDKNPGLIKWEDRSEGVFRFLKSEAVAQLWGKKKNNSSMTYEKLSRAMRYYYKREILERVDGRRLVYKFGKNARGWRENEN
# Summary of the method: as §1
# SPI1 = SPI1 (Homo sapiens, UniProt P17947 1-270); details: protein: recombinant; tags: N-terminal GST; dsDNA, one strand shown
# Summary of the method: as §1
# SPIB = SPIB (Homo sapiens, UniProt Q01892 1-262); details: protein: recombinant; tags: N-terminal GST; dsDNA, one strand shown
# Chain of SPIB (Q01892 whole entry): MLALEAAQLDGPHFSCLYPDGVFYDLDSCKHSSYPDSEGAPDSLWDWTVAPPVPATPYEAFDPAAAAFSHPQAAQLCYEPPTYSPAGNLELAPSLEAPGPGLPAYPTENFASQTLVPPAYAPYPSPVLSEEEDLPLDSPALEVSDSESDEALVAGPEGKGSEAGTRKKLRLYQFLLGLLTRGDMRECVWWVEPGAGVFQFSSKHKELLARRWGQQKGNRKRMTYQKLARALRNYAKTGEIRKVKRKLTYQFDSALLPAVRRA
# Summary of the method: as §1
# ELK3 = biological target: T6, ELK3 (Homo sapiens, UniProt P41970 1-407); details: protein: recombinant; tags: N-terminal GST; dsDNA, one strand shown
# T6 sequence: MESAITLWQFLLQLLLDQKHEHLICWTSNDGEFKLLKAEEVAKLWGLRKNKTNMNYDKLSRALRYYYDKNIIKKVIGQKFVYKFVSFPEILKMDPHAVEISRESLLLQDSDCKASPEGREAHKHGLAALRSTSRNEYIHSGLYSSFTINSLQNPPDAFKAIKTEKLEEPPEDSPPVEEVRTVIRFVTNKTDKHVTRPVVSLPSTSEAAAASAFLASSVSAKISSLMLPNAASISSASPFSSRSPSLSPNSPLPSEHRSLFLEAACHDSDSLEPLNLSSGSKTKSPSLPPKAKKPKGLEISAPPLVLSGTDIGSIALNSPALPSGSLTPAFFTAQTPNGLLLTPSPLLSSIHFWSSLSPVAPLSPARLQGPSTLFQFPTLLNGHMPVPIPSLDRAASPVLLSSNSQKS
# Summary of the method: as §1
# FEV = biological target: T7, FEV (Homo sapiens, UniProt Q99581 1-238); details: protein: recombinant; tags: N-terminal GST; dsDNA, one strand shown
# T7 sequence: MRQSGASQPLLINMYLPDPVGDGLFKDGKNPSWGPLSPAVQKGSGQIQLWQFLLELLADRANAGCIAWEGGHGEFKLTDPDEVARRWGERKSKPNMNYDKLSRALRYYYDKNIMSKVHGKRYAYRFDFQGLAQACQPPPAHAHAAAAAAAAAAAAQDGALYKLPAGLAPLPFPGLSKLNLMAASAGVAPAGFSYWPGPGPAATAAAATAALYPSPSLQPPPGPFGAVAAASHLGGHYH
# Summary of the method: as §1
# ETV5 = ETV5 (Homo sapiens, UniProt P41161 1-510); details: protein: recombinant; tags: N-terminal GST; dsDNA, one strand shown
# Chain of ETV5 (P41161 whole entry): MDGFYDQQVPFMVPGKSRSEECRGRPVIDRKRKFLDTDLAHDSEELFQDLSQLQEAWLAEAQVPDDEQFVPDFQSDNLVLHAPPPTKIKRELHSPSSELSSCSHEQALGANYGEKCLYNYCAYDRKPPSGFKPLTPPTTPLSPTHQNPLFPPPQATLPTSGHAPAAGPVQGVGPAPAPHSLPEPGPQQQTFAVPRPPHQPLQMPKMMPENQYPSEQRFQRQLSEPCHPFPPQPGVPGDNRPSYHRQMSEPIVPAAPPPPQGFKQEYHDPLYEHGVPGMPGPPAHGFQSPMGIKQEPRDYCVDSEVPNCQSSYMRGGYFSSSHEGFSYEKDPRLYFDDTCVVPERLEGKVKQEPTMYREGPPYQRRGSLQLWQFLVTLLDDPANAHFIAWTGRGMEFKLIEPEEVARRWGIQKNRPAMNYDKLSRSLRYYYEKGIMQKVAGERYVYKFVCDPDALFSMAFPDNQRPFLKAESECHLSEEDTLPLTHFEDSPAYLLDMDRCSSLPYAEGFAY
# Summary of the method: as §1
# HSF1 = HSF1 (Homo sapiens, UniProt Q00613 1-529); details: protein: recombinant; tags: N-terminal GST; chain copies: 3; dsDNA, one strand shown
# Chain of HSF1 (Q00613 whole entry): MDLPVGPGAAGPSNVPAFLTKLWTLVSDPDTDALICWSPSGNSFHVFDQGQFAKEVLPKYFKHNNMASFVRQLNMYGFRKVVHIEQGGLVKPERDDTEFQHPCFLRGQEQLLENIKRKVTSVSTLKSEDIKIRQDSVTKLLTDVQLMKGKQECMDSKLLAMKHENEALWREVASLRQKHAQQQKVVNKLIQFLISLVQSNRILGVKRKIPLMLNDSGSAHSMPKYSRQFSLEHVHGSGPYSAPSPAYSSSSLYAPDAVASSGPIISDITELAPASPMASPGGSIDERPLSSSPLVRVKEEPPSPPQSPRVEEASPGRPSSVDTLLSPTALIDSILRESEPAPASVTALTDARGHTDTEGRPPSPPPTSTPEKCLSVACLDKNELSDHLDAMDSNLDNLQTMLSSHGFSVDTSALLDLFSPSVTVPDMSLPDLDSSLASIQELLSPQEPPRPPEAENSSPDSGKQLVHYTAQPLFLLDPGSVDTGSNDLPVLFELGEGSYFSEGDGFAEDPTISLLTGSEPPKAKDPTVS
# Summary of the method: as §1
# SPIC = biological target: T8, SPIC (Homo sapiens, UniProt Q8N5J4 1-248); details: protein: recombinant; tags: N-terminal GST; dsDNA, one strand shown
# T8 sequence: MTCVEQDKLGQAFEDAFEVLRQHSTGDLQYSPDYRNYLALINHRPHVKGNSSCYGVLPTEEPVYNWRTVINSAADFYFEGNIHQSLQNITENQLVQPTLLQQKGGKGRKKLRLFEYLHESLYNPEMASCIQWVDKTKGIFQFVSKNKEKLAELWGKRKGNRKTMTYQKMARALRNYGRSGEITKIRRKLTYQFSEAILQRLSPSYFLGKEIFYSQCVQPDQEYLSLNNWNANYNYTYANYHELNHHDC
# Summary of the method: as §1
# ELF4 = ELF4 (Homo sapiens, UniProt Q99607 1-663); details: protein: recombinant; tags: N-terminal GST; dsDNA, one strand shown
# Chain of ELF4 (Q99607 whole entry): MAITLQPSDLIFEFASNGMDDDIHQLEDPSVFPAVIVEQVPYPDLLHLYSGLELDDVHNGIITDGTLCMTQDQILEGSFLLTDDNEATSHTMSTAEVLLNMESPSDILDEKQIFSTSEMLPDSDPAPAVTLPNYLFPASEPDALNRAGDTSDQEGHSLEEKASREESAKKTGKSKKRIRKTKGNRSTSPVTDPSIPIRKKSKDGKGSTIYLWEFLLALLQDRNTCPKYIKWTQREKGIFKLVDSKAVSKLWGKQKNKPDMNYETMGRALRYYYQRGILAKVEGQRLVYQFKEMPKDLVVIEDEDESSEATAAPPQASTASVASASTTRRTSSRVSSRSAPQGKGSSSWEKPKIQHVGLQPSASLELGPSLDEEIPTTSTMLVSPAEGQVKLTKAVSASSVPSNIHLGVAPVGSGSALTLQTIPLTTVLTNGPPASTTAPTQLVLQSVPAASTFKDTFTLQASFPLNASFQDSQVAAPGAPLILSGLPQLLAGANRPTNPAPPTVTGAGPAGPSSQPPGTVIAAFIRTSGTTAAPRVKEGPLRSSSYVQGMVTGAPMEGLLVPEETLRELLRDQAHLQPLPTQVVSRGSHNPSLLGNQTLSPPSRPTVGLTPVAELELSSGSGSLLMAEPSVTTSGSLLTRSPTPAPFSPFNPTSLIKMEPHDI
# Summary of the method: as §1
# ELK4 = biological target: T9, ELK4 (Homo sapiens, UniProt P28324-2 1-405); details: protein: recombinant; tags: N-terminal GST; dsDNA, one strand shown
# T9 sequence: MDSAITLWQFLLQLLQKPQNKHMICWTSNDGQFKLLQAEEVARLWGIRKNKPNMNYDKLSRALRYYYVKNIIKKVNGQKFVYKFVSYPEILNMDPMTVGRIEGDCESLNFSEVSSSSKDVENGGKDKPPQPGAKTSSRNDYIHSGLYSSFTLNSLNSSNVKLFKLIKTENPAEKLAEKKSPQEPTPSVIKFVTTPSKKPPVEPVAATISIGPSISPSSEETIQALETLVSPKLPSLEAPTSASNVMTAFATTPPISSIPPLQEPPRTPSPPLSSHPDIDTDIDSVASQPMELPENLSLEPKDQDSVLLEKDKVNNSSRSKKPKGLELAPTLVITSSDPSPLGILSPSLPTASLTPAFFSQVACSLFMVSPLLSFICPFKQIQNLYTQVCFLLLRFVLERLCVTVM
# Summary of the method: as §1
# ETV2 = biological target: T10, ETV2 (Homo sapiens, UniProt O00321 1-342); details: protein: recombinant; tags: N-terminal GST; dsDNA, one strand shown
# T10 sequence: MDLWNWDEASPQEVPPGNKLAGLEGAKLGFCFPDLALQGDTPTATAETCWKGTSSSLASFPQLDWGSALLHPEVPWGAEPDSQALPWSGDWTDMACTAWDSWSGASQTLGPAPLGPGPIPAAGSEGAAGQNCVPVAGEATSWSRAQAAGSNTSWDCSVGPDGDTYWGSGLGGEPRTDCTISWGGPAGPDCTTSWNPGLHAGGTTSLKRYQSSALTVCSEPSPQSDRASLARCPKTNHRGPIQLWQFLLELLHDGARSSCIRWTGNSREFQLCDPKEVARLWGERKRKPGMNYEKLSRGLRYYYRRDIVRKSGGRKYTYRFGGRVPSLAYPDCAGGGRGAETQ
# Summary of the method: as §1
# ELF3 = biological target: T11, ELF3 (Homo sapiens, UniProt P78545 1-371); details: protein: recombinant; tags: N-terminal GST; dsDNA, one strand shown
# T11 sequence: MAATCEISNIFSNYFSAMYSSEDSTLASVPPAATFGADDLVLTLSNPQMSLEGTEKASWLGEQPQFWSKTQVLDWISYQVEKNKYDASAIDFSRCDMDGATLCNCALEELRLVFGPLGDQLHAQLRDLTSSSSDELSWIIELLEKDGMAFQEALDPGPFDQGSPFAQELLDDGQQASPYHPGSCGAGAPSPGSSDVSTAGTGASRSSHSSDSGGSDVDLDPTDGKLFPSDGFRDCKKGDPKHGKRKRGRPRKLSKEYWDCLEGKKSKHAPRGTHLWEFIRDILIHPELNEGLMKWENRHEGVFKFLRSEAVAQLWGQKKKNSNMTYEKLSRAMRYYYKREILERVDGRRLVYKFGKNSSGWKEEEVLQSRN
# Summary of the method: as §1
# CRX = CRX (Homo sapiens, UniProt O43186 1-299); details: protein: recombinant; tags: N-terminal GST; dsDNA, one strand shown
# Chain of CRX (O43186 whole entry): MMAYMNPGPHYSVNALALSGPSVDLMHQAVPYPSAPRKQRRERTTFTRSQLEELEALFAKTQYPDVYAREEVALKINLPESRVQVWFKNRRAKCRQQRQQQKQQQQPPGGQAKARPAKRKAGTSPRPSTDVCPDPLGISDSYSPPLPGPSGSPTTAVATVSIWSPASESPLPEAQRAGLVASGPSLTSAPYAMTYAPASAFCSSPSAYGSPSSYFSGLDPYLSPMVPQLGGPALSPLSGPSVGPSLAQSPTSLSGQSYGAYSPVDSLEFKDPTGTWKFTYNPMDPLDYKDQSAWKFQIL
# Summary of the method: as §1
# ETV1 = ETV1 (Homo sapiens, UniProt P50549 1-477); details: protein: recombinant; tags: N-terminal GST; dsDNA, one strand shown
# Chain of ETV1 (P50549 whole entry): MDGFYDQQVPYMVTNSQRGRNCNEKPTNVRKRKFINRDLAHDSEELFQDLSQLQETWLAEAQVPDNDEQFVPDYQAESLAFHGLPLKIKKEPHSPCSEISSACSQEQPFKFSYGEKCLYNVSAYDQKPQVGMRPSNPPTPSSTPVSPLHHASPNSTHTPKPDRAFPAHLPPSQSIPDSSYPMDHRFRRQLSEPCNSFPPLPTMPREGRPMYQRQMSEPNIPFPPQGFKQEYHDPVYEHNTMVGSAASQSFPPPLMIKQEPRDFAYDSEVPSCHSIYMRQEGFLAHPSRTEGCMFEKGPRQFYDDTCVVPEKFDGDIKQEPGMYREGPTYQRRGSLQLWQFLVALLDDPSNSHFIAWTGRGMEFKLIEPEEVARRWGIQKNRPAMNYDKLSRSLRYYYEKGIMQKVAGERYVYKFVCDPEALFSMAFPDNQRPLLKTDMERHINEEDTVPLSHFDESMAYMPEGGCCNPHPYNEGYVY
# Summary of the method: as §1
sequence,measurement,setting,value
GACATT,binding signal,FLI1,"1.16 fold enrichment (6-mer frequency, TF over GST control)"
same,binding signal,ELK1,"1.17 fold enrichment (6-mer frequency, TF over GST control)"
same,binding signal,GABPA,"1.12 fold enrichment (6-mer frequency, TF over GST control)"
same,binding signal,ERG,"1.15 fold enrichment (6-mer frequency, TF over GST control)"
same,binding signal,ELF1,"1.16 fold enrichment (6-mer frequency, TF over GST control)"
same,binding signal,EHF,"1.11 fold enrichment (6-mer frequency, TF over GST control)"
same,binding signal,SPI1,"1.13 fold enrichment (6-mer frequency, TF over GST control)"
same,binding signal,SPIB,"1.16 fold enrichment (6-mer frequency, TF over GST control)"
same,binding signal,ELK3,"1.02 fold enrichment (6-mer frequency, TF over GST control)"
same,binding signal,FEV,"1.13 fold enrichment (6-mer frequency, TF over GST control)"
same,binding signal,ETV5,"1.17 fold enrichment (6-mer frequency, TF over GST control)"
same,binding signal,HSF1,"1.09 fold enrichment (6-mer frequency, TF over GST control)"
same,binding signal,SPIC,"1.12 fold enrichment (6-mer frequency, TF over GST control)"
same,binding signal,ELF4,"1.14 fold enrichment (6-mer frequency, TF over GST control)"
same,binding signal,ELK4,"1.1 fold enrichment (6-mer frequency, TF over GST control)"
same,binding signal,ETV2,"1.13 fold enrichment (6-mer frequency, TF over GST control)"
same,binding signal,ELF3,"1.16 fold enrichment (6-mer frequency, TF over GST control)"
same,binding signal,CRX,"1.01 fold enrichment (6-mer frequency, TF over GST control)"
same,binding signal,ETV1,"1.26 fold enrichment (6-mer frequency, TF over GST control)"
